Measured values taken from PubChem BioAssay (NCI).
The panel holds about 79,000 compounds, 15% with a hit somewhere; the sample as a whole holds those more often. Activity calls are given as the source filed them. No stated cut-off is given here; in the data, active means growth inhibition above about 70%; inactive means the rest.

Columns and labels:
[1] = NCI Yeast Anticancer Drug Screen. Data for the wt1 strain (AID 149);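 further: 0% = growth of vehicle-treated wt1 cultures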; conditions: S. cerevisiae wt1 strain (SPY 50644) growth inhibition, hits give high values
Method in brief: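 Vehicle-normalised growth inhibition; strain wt1; compound exposure.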

[2] = NCI Yeast Anticancer Drug Screen. Data for the rad50EPP+ strain (AID 151);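 further: 0% = growth of vehicle-treated control cultures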; conditions: S. cerevisiae rad50 mutant strain, hits give high values
Method in brief: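 One strain with a rad50 alteration (rad50EPP+) was compound-treated, its growth then compared to that of vehicle controls.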

[3] = NCI Yeast Anticancer Drug Screen. Data for the rad50 strain (AID 155);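 further: 0% = growth of vehicle-only cultures of the same strain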; conditions: S. cerevisiae rad50 strain growth inhibition, hits give high values
Method in brief: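 A DNA repair-deficient yeast mutant serves as the test organism; compound-induced growth inhibition is calculated against vehicle-treated cells.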

[4] = NCI Yeast Anticancer Drug Screen. Data for the mec2-1 strain (AID 157); conditions: S. cerevisiae mec2-1 strain, hits give high values
Method in brief: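 Test agents were screened against the mec2-1 yeast strain, with defined DNA repair or cell cycle alteration. Growth was scored as inhibition against vehicle-only controls.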

[5] = NCI Yeast Anticancer Drug Screen. Data for the rad14 strain (AID 159);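 further: 0% = growth of vehicle-treated control cultures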; conditions: S. cerevisiae rad14 strain growth inhibition, hits give high values
Method in brief: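 Vehicle-treated cultures served as the baseline for growth inhibition of a DNA repair-mutant yeast strain exposed to each compound.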

[6] = NCI Yeast Anticancer Drug Screen. Data for the sgs1 mgt1 strain (AID 161);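 further: 0% = growth of cultures given vehicle only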; conditions: S. cerevisiae sgs1 mgt1 strain, hits give high values
Method in brief: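 Read-out: growth inhibition vs vehicle controls. Cells: mutant yeast strain deficient in DNA damage repair.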

[7] = NCI Yeast Anticancer Drug Screen. Data for the CLN2oe strain (AID 163);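 further: 0% = growth of vehicle-only control cultures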; conditions: S. cerevisiae CLN2oe strain, hits give high values
Method in brief: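 Here, growth inhibition in a cell-cycle-altered yeast strain after compound exposure was quantified against vehicle control growth.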

[8] = NCI Yeast Anticancer Drug Screen. Data for the cln2 rad14 strain (AID 165);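 further: 0% = growth equal to vehicle treated cultures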; conditions: S. cerevisiae cln2 rad14 strain, hits give high values
Method in brief: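 Growth of compound-exposed yeast (cln2 rad14 genotype) measured and expressed as inhibition relative to vehicle.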

[9] = NCI Yeast Anticancer Drug Screen. Data for the bub3 strain (AID 167); conditions: S. cerevisiae bub3 mutant strain, hits give high values
Method in brief: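 Inhibition values come from growth of compound-treated mutant yeast normalised to vehicle-treated controls.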

[10] = NCI Yeast Anticancer Drug Screen. Data for the wt2 strain (AID 169);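 further: 0% = growth of vehicle-treated yeast cultures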; conditions: S. cerevisiae wt2 strain growth inhibition, hits give high values
Method in brief: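 Genetically defined yeast strains from a DNA-repair/cell-cycle panel were used. Compound-exposed yeast growth was measured, and the inhibition was calculated relative to vehicle treatment.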

[11] = NCI Yeast Anticancer Drug Screen. Data for the mlh1 strain (AID 171);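 further: 0% = growth of vehicle-treated control cultures of the same strain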; conditions: S. cerevisiae mlh1 strain growth inhibition, hits give high values
Method in brief: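 Here the genetically defined yeast mutant is grown with each compound, and the extent to which its growth falls below that of vehicle-exposed cells is reported.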

[12] = NCI Yeast Anticancer Drug Screen. Data for the sgs1 strain (AID 173);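 further: 0% = growth of vehicle-only control cultures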; conditions: S. cerevisiae sgs1 mutant, hits give high values
Method in brief: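 Relative growth inhibition, referenced to vehicle, was determined in a yeast strain with a defined alteration affecting DNA damage repair or cell cycle control after compound exposure.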

[13] = NCI Yeast Anticancer Drug Screen. Data for the mlh1 rad18 strain (AID 175); conditions: S. cerevisiae mlh1 rad18 strain growth inhibition, hits give high values
Method in brief: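 In this whole-cell yeast screen, a strain with altered DNA damage repair is challenged with compound, and its growth is measured against matched vehicle-treated controls.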

[14] = NCI Yeast Anticancer Drug Screen. Data for the rad18 strain (AID 177); conditions: S. cerevisiae rad18 mutant growth inhibition, hits give high values
Method in brief: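 Screen uses a yeast strain with a defined lesion in DNA damage repair; compound effect is read as loss of growth compared to untreated vehicle cultures.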

[15] = at 5.0 µM (retest, dose inferred, filed as 0.5)
[16] = at 50.0 µM (retest, dose inferred, filed as 5.0)

Measured: growth inhibition

Cc1ccc2nc(N/N=C/c3ccc(C)s3)cc(C)c2c1
active: [1]; at 33.0 µM 99% | [1]; at 100.0 µM 94% | [2]; at 100.0 µM 70% | [3]; at 33.0 µM 99% | [3]; [16] 98% | [3]; at 50.0 µM 89.7% | [3]; at 100.0 µM 93% | [4]; at 33.0 µM 99% | [4]; [16] 99% | [4]; at 50.0 µM 92.7% | [4]; at 100.0 µM 96% | [5]; at 33.0 µM 99% | [5]; at 100.0 µM 98% | [6]; at 50.0 µM 91.8% | [7]; at 33.0 µM 99% | [7]; at 100.0 µM 93% | [8]; at 50.0 µM 90.8% | [9]; at 33.0 µM 99% | [9]; at 50.0 µM 91.7% | [9]; at 100.0 µM 95% | [10]; at 33.0 µM 99% | [10]; at 100.0 µM 96% | [11]; at 33.0 µM 99% | [11]; at 100.0 µM 99% | [12]; at 33.0 µM 99% | [12]; at 100.0 µM 93% | [13]; [16] 98% | [13]; at 50.0 µM 91.2% | [14]; at 33.0 µM 99% | [14]; at 100.0 µM 93%
inactive: [1]; at 1.2 µM -27% | [1]; at 3.7 µM -18% | [1]; at 11.0 µM 1% | [2]; at 1.2 µM -15% | [2]; at 3.7 µM -5% | [2]; at 11.0 µM 2% | [2]; at 33.0 µM 44% | [3]; at 1.2 µM -2% | [3]; at 3.7 µM -22% | [3]; [15] 22% | [3]; at 11.0 µM -1% | [4]; at 1.2 µM -23% | [4]; at 3.7 µM -17% | [4]; [15] 12% | [4]; at 11.0 µM -19% | [5]; at 1.2 µM -32% | [5]; at 3.7 µM -18% | [5]; at 11.0 µM 0% | [6]; [15] 10% | [6]; [16] 9% | [7]; at 1.2 µM 5% | [7]; at 3.7 µM -5% | [7]; at 11.0 µM 7% | [8]; [15] 17% | [8]; [16] -18% | [9]; at 1.2 µM -6% | [9]; at 3.7 µM 5% | [9]; [15] 7% | [9]; at 11.0 µM 15% | [9]; [16] -10% | [10]; at 1.2 µM 9% | [10]; at 3.7 µM 6% | [10]; at 11.0 µM 30% | [11]; at 1.2 µM -18% | [11]; at 3.7 µM -28% | [11]; at 11.0 µM -10% | [12]; at 1.2 µM -12% | [12]; at 3.7 µM -19% | [12]; at 11.0 µM -1% | [13]; [15] 31% | [14]; at 1.2 µM -8% | [14]; at 3.7 µM -1% | [14]; at 11.0 µM 2%

COC(=O)C1(N2CCOCC2)CCC([C@@H](c2ccccc2)C(C)[N+](=O)[O-])C1 (stereo partly specified)
active: [2]; at 100.0 µM 86% | [3]; at 100.0 µM 94% | [14]; at 100.0 µM 82%
inactive: [1]; at 1.2 µM -3% | [1]; at 3.7 µM -2% | [1]; at 11.0 µM -2% | [1]; at 33.0 µM -3% | [1]; at 100.0 µM 4% | [2]; at 1.2 µM 2% | [2]; at 3.7 µM 3% | [2]; at 11.0 µM 15% | [2]; at 33.0 µM 54% | [3]; at 1.2 µM 0% | [3]; at 3.7 µM 2% | [3]; [15] 11% | [3]; at 11.0 µM 17% | [3]; at 33.0 µM 43% | [3]; [16] -3% | [3]; at 50.0 µM 57.2% | [4]; at 1.2 µM -3% | [4]; at 3.7 µM 1% | [4]; [15] 0% | [4]; at 11.0 µM 4% | [4]; at 33.0 µM 4% | [4]; [16] 2% | [4]; at 50.0 µM 26.4% | [4]; at 100.0 µM 34% | [5]; at 1.2 µM 1% | [5]; at 3.7 µM 1% | [5]; at 11.0 µM 6% | [5]; at 33.0 µM 9% | [5]; at 100.0 µM 39% | [6]; [15] 0% | [6]; [16] -2% | [6]; at 50.0 µM 20.6% | [7]; at 1.2 µM -9% | [7]; at 3.7 µM -4% | [7]; at 11.0 µM -10% | [7]; at 33.0 µM -3% | [7]; at 100.0 µM 9% | [8]; [15] -1% | [8]; [16] -2% | [8]; at 50.0 µM 8.15% | [9]; at 1.2 µM -1% | [9]; at 3.7 µM -12% | [9]; [15] 1% | [9]; at 11.0 µM -8% | [9]; at 33.0 µM -13% | [9]; [16] -29% | [9]; at 50.0 µM -2.55% | [9]; at 100.0 µM 24% | [10]; at 1.2 µM -2% | [10]; at 3.7 µM -3% | [10]; at 11.0 µM -4% | [10]; at 33.0 µM -4% | [10]; at 100.0 µM 11% | [11]; at 1.2 µM -3% | [11]; at 3.7 µM -2% | [11]; at 11.0 µM 1% | [11]; at 33.0 µM 3% | [11]; at 100.0 µM 25% | [12]; at 1.2 µM -1% | [12]; at 3.7 µM -1% | [12]; at 11.0 µM 1% | [12]; at 33.0 µM 7% | [12]; at 100.0 µM 49% | [13]; [15] 3% | [13]; [16] 3% | [13]; at 50.0 µM 27.5% | [14]; at 1.2 µM 1% | [14]; at 3.7 µM 2% | [14]; at 11.0 µM 6% | [14]; at 33.0 µM 14%
